# Screening data: PubChem, National Center for Advancing Translational Sciences (NCATS)
# EPAC1 agonist: activates human EPAC1 exchange factor. Potency, µM (doses to about 154 µM), for the others: at the highest dose activation, actives largely listed as activators. EPAC1 agonist qHTS, biochemical assay; response scale: 100% = response to 6.5 mM cAMP. 0.073% of 360,000 active. O95398; further: nearly all actives have a fitted effect of over 60% in size
#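 Compounds were pinned as a concentration titration into mixtures of EPAC1 (100 nM), BODIPY-GDP-loaded Rap1B (250 nM) and GDP (50 uM). After 5 min at room temperature, fluorescence was followed for 30 min; activity was scaled to 6.5 mM cAMP.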
# EPAC2 agonist: agonists of human EPAC2 (RAPGEF4); AID 720711; Potency, µM (doses to about 154 µM), without a hit: top-dose activation, usual class: activators; Q8WZA2; 0.079% of 360,000 active; EPAC2 activation, biochemical qHTS; response scale: 100% = 6.5 mM cAMP response; further: nearly all actives have a fitted effect of over 50% in size
#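 Setup: EPAC2 100 nM, labeled Rap1B complex 250 nM, free GDP 50 uM. Compound titrations pinned in, brief spin, 5 min room temperature incubation. Kinetic fluorescence read over 30 min, normalized to 6.5 mM cAMP.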
# EPAC1 antagonist: antagonists of human EPAC1 | O95398 | 0.14% of 360,000 active | AID 720709 | Potency, µM (top dose mostly 115 µM), inactives show top-dose activity change, negative = inhibition, most hits filed as inhibitors | EPAC1 GEF assay, Rap1b-BODIPY-GDP exchange fluorescence;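 further: plate controls were vehicle for no effect and positive control for full effect; nearly all actives have a fitted effect of over 50% in size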
# EPAC2 antag: EPAC2 (human) antagonism. EPAC2 GEF exchange of Rap1B-BODIPY-GDP, fluorescence. 0.18% of 360,000 active. Potency, µM (doses to about 114 µM), for inactives: at the top dose activity, negative = inhibition, hits mostly inhibitors. Q8WZA2; further: on the % scale 0 is the no-effect control and ±100 the full control effect; nearly all actives have a fitted effect of over 45% in size
# USP1 inh: blocks the human USP1/UAF1 deubiquitinase complex; O94782; recombinant USP1/UAF1, Ub-Rhodamine cleavage fluorescence; Potency, µM (highest dose often 57.1 µM), without a hit: at the top dose activity change, negative = inhibition, most hits filed as inhibitors; 0.23% of 390,000 active; AID 743255; further: on the % scale 0 is the no-effect control and ±100 the full control effect; nearly all actives have a fitted effect of over 60% in size
#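 USP1/UAF1 complex (1 nM) preincubated 15 min at room temperature with compound, then Ub-Rho substrate (150 nM final) added. Kinetic fluorescence at 480/540 nm over 6 reads at 60 s intervals; 50 mM HEPES pH 7.8, 0.5 mM EDTA, 0.1 mg/ml BSA, 1 mM TCEP, 0.01% Tween-20.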
# * marks the source's active call; other numbers are inactive results; u = inconclusive; x = no result given. Compounds with a hit are over-represented: about 0.49% of the library has one in this group of screens. The call rests on the fitted dose curve; in most records, active means well fitted curve in the direction sought with a large enough effect; inconclusive means small, poorly fitted or top-dose-only effect, or another doubt; inactive means no such curve, though single readings can be large; an effect the other way counts as inactive or inconclusive. Potency means the concentration at half of the fitted maximal effect.
SMILES,EPAC1 agonist,EPAC2 agonist,EPAC1 antagonist,EPAC2 antag,USP1 inh
COc1cccc2c1C(=O)c1c(O)c3c(c(O)c1C2=O)CC(O)(C(C)=O)CC3OC1CC(O)C(O)C(C)O1 (configuration not stated),35%,-5%,31%,-1%,25µM*
NC(=O)c1cc2ccccc2oc1=NCc1ccccc1,-2%,9%,-11%,2%,-7%
CCOC(=O)c1ccc(NCn2c(=O)oc3ccccc32)cc1,20%,14%,3%,1%,25µM*
COc1ccc(NC(=O)c2oc3ccccc3c2NC(=O)c2cc(C)cc(C)c2)c(OC)c1,x,x,x,x,-21%
CN(C)c1nc(Oc2ccc(=O)[nH]n2)nc(N2CCOCC2)n1,7%,-7%,-8%,25µM*,10%
COc1ccccc1CNc1cc(C)nc2nc(-c3ccc(C)cc3)nn12,x,x,x,x,-25%
Nc1ccc2nc3c(=O)n(C4CCCCC4)c(=O)[nH]c3nc2c1,u,45%,-33%,152%,102%
COC(=O)c1ccc(OCC2c3cc(OC)c(OC)cc3CCN2C(=O)c2ccccc2F)cc1 (configuration not stated),x,x,x,x,-28%
O=C(/C=C/c1ccco1)NCC1OCCc2ccccc21 (configuration not stated),-1%,-6%,56µM*,8%,-5%
Cc1cc(S(=O)(=O)Nc2ccc(-c3ccc(N4CCCCC4)nn3)cc2)c(C)cc1Cl,x,x,x,x,-23%
Cc1[nH][nH]c(=O)c1C(c1ccc(-c2cccc(Cl)c2)o1)c1c(C)[nH][nH]c1=O,13%,18%,u,u,28µM*
COc1ccc(C2=CC(=O)C[C@H](CN3C(=O)c4ccccc4C3=O)N(C(=O)OC(C)(C)C)O2)cc1,-2%,-6%,-9%,u,-17%
CCCCCCCCCCCCN1[C@@H](CC(=O)O)c2cc(F)ccc2S1(=O)=O,-40%,-22%,79µM*,u,u
COc1cccc(CNC(=O)Cn2cc3c(n2)-c2c(oc(C(=O)N4CCOCC4)c2C)CC3)c1,x,x,x,x,-23%
Cc1cccc(C)c1OC(=O)c1ccccc1,-1%,7%,-8%,50µM*,-2%
COC1=C(c2ccccc2)C(=O)c2ccccc2C1=O,-1%,9%,23%,-4%,14µM*
O=C(NCc1cccnc1)c1nn(-c2ccccc2F)nc1CO,x,x,x,x,-21%
COc1cccc2c1-c1c(O)cccc1C2=O,13%,12%,6%,17%,-19%
COc1ccc(NC(=O)Cn2ccn(-c3ccc(C)c(C)c3)c(=O)c2=O)cc1Cl,x,x,x,x,-8%
COc1ccccc1NC(=O)COC(=O)c1ccc([N+](=O)[O-])s1,8%,5%,11µM*,u,14µM*
O=C1/C(=C/c2cccc(F)c2)SC(=S)N1NS(=O)(=O)c1ccccc1,-13%,-5%,40µM*,18µM*,-16%
CSCCC(NS(=O)(=O)c1ccc(C)cc1)C(=O)NC1CCCCC1 (configuration not stated),-5%,3%,5%,14%,-19%
O=C(O)c1ccc(NC2=C(N3CCOCC3)C(=O)c3ccccc3C2=O)cc1,-7%,-12%,-20%,1%,28µM*
C=C1CCN([C@@H](Cc2ccccc2)C(=O)O)S(=O)(=O)c2ccccc21,0%,7%,1%,16%,-6%
COc1cc(CNC(C)c2ccccc2)cc(Br)c1OCc1ccccc1 (configuration not stated),6%,18%,-13%,-5%,-16%
SMILES,EPAC1 agonist,EPAC2 agonist,EPAC1 antagonist,EPAC2 antag,USP1 inh
CCC[C@H]1CC(=O)C=C(c2ccsc2)ON1C(=O)OC(C)(C)C,-19%,9%,-10%,18µM*,-22%
O=C(Cn1c(=O)nc(-c2ccccc2F)c2cc(Cl)ccc21)Nc1ccccc1C(F)(F)F,x,x,x,x,-6%
O=C(Nc1ccc(N2CCOCC2)cc1N1CCOCC1)c1ccc([N+](=O)[O-])cc1,-11%,3%,-15%,5%,-16%
Cc1cccc2nc(-c3ccccn3)c(Nc3ccccc3)n12,x,x,x,x,-13%
Cc1ccc(-n2cc(C(=O)Oc3ccc(F)cc3)c3ccccc3c2=O)cc1,x,x,x,x,-10%
N#Cc1c(-c2ccccc2)nc(SCc2cccc(Cl)c2)[nH]c1=O,-5%,-11%,u,89µM*,-18%
CCOC(=O)c1c(-c2ccc(Cl)cc2)csc1NC(=O)CNCc1ccco1,-3%,14%,3%,-9%,-21%
